Assay [1] concerns Vero E6 infected with SARS-CoV-2. The assay is described as follows: morphology score (similarity to uninfected cells); higher = more like uninfected cells. Conditions: 24 h.
The test system is the same in assay [2]. The assay is described as follows: SARS-CoV-2 infection rate relative to infected DMSO; higher = more infection, active = 60 or less. Conditions: 24 h.

In assay [1], `CCCCCCCCCCCCCCCC[n+]1ccccc1` [cetylpyridinium] (0.833333 µM) showed a morphology score of 0.0939. The SARS-CoV-2 infection rate in assay [2] was 86% (inactive).
For the molecule `CNC(=O)c1ccccc1Nc1cc(Nc2ccc(N3CCOCC3)cc2OC)ncc1C(F)(F)F` (10 µM), the morphology score in assay [1] is -0.0543. The SARS-CoV-2 infection rate in assay [2] is 111% (inactive).
The corresponding values for `O=C(c1ccc(F)cc1)N1CCC[C@H](c2nc(-c3ccc(F)cc3)no2)C1` (10 µM) are 0.242 and 93.5% (inactive).
Regarding `CCC[C@@H]1C[C@@H](C(=O)N[C@@H]([C@H]2O[C@H](SC)[C@H](OP(=O)(O)O)[C@@H](O)[C@H]2O)[C@H](C)Cl)N(C)C1` [Clindamycin phosphate] (10 µM), the morphology score in assay [1] was -0.0234. In addition, the SARS-CoV-2 infection rate in assay [2] is 107% (inactive).
The corresponding values for `N=C(N)c1ccc(OCCCCCOc2ccc(C(=N)N)cc2)cc1` [pentamidine] (10 µM) are 0.104 and 109% (inactive).
Consider `OC[C@H]1OC(O)[C@H](O)[C@@H](O)[C@@H]1O` (stereo partly specified) [dextrose] (10 µM), for which, in assay [1], the morphology score is -0.00495. In assay [2], the SARS-CoV-2 infection rate is 110% (inactive).
As to `N#Cc1ccc(COC[C@H]2O[C@@H](n3c(NCc4ccc(Cl)c(Cl)c4)nc4c(N)ncnc43)[C@H](O)[C@@H]2O)cc1` (10 µM), in assay [1], the morphology score was found to be 0.0983. Further, the SARS-CoV-2 infection rate in assay [2] was 106% (inactive).
Take `Nc1ccc(C(=O)O)cc1` [potassium-p-aminobenzoate] (10 µM): the morphology score in assay [1] is -0.112. Besides, the SARS-CoV-2 infection rate in assay [2] was 108% (inactive).
`C[C@H](N[C@@H](CCc1ccccc1)C(=O)O)C(=O)N1CCC[C@H]1C(=O)O` [enalaprilat] (10 µM) returned a morphology score in assay [1] of -0.0398. Moreover, in assay [2], the SARS-CoV-2 infection rate is 107% (inactive).
Consider `O=[N+]([O-])C(Br)(CO)CO` [bronopol] (10 µM), for which, in assay [1], the morphology score was -0.0828. Further, the SARS-CoV-2 infection rate in assay [2] was 108% (inactive).
Consider `CCOc1ccc(C[C@H]2NC(=O)CCSSC[C@@H](C(=O)N3CCC[C@H]3C(=O)N[C@@H](CCCN)C(=O)NCC(N)=O)NC(=O)[C@H](CC(N)=O)NC(=O)[C@H]([C@@H](C)O)NC(=O)[C@H]([C@@H](C)CC)NC2=O)cc1` [atosiban] (10 µM), for which the morphology score in assay [1] was determined as 0.175. In addition, in assay [2], the SARS-CoV-2 infection rate is 91% (inactive).
`Nc1c(CC(=O)O)cccc1C(=O)c1ccc(Br)cc1` [bromfenac] (10 µM) had a morphology score in assay [1] of -0.048. Moreover, the SARS-CoV-2 infection rate in assay [2] is 104% (inactive).
Take `O=c1ccc2ccc(OCCCCN3CCN(c4cccc5sccc45)CC3)cc2[nH]1` [brexpiprazole] (10 µM): the morphology score in assay [1] worked out at 0.0142. The SARS-CoV-2 infection rate in assay [2] was 98.5% (inactive).
The corresponding values for `O=c1[nH]cnc2c1ncn2[C@H]1CC[C@@H](CO)O1` [didanosine] (10 µM) are 0.186 and 112% (inactive).
As for `COc1ccc2c(C(=S)N(C)CC(=O)O)cccc2c1C(F)(F)F` [tolrestat] (10 µM), the morphology score in assay [1] was -0.0111. In addition, the SARS-CoV-2 infection rate in assay [2] is 108% (inactive).
`N#CC(c1ccnc(OCc2ccc(CN3CCOCC3)cc2)n1)c1nc2ccccc2s1` (stereo unspecified) (10 µM) gave a morphology score in assay [1] of 0.195. In addition, the SARS-CoV-2 infection rate in assay [2] is 99.5% (inactive).
Turning to `Cc1ccc(-n2sc(=O)n(Cc3ccc(F)cc3)c2=O)cc1` (10 µM), the morphology score in assay [1] worked out at 0.218. Also, in assay [2], the SARS-CoV-2 infection rate was 96% (inactive).
Turning to `Cn1nnc(-c2ccc(-c3ccc(N4C[C@H](COP(=O)(O)O)OC4=O)cc3F)cn2)n1` [tedizolid-phosphate] (10 µM), in assay [1], the morphology score stood at 0.194. Moreover, in assay [2], the SARS-CoV-2 infection rate is 88% (inactive).
The corresponding values for `Cc1ccccc1NC(=N)Nc1ccccc1C` [ditolylguanidine] (10 µM) are -0.286 and 117% (inactive).
The corresponding values for `Cc1[nH]c2ccc(F)cc2c1-c1nc2c3cccnc3c3ncccc3c2[nH]1` (10 µM) are 0.21 and 102% (inactive).
The molecule `OCCCCO` [1,4-butanediol] (10 µM) yielded a morphology score in assay [1] of 0.0223. Besides, in assay [2], the SARS-CoV-2 infection rate is 105% (inactive).
Take `O=C(/C=C/c1ccc2c(c1)OCO2)N1CCCCC1` [ilepcimide] (10 µM): the morphology score in assay [1] turned out to be 0.197. The SARS-CoV-2 infection rate in assay [2] was 95.5% (inactive).
Regarding `OCc1cc([C@@H](O)CNCCCCCCOCCOCc2c(Cl)cccc2Cl)ccc1O` [vilanterol] (10 µM), in assay [1], the morphology score is 0.0228. For the same molecule, the SARS-CoV-2 infection rate in assay [2] is 111% (inactive).
As to `Cc1cccc(C)c1NC(=O)CC12CCCN1CCC2` [pilsicainide] (10 µM), in assay [1], the morphology score was -0.223. Also, in assay [2], the SARS-CoV-2 infection rate is 115% (inactive).
The corresponding values for `CCCS(=O)(=O)Nc1ccc(F)c(C(=O)c2c[nH]c3ncc(Cl)cc23)c1F` (10 µM) are -0.0271 and 114% (inactive).
For the molecule `CC(=O)N1CCC[C@H]1C(=O)N[C@@H](Cc1cnc[nH]1)C(=O)N[C@@H](CO)C(=O)N[C@@H](CS)C(=O)N[C@@H](CC(N)=O)C(N)=O` (10 µM), in assay [1], the morphology score is 0.0957. The SARS-CoV-2 infection rate in assay [2] was 93% (inactive).
Consider `Oc1ccc2ccccc2c1` [beta-naphthol] (10 µM), for which the morphology score in assay [1] is -0.0489. Besides, in assay [2], the SARS-CoV-2 infection rate is 111% (inactive).
With `O=C(OCC(O)CO)c1ccccc1Nc1ccnc2cc(Cl)ccc12` (stereo unspecified) [glafenine] (10 µM), the morphology score in assay [1] was 0.535. Moreover, the SARS-CoV-2 infection rate in assay [2] is 83% (inactive).
